Measured values reported in PubChem BioAssay (NCATS).
“And” between values parts separate entries of the source, which are not always exact repeats. Equal values may be shown once. Inconclusive results are not listed. The source made the active and inactive calls. Unless noted, calls follow the shape of the dose curve; as a rule, active = well fitted curve in the direction sought with a large enough effect; inconclusive = small, poorly fitted or top-dose-only effect, or another doubt; inactive = no such curve, though single readings can be large; an effect the other way counts as inactive or inconclusive.

Key:
[1] = target: Cellular tumor antigen p53 (Homo sapiens) (UniProt P04637); assay: Primary qHTS for small molecule compounds that upregulate eGFP-tagged delta133p53alpha (in N-terminal) cells. (AID 2060322); conditions: NCI-H358 eGFP-delta133p53alpha fluorescence, 24 h; activation: hits give high values;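 also: cells pre-induced with doxycycline then dosed without doxycycline; series mostly up to about 56 µM; 0% = DMSO vehicle and 100% = reference activator; nearly all actives have a fitted effect of over 75% in size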
Cellular tumor antigen p53 (Homo sapiens), sequence (P04637 whole entry, looked up): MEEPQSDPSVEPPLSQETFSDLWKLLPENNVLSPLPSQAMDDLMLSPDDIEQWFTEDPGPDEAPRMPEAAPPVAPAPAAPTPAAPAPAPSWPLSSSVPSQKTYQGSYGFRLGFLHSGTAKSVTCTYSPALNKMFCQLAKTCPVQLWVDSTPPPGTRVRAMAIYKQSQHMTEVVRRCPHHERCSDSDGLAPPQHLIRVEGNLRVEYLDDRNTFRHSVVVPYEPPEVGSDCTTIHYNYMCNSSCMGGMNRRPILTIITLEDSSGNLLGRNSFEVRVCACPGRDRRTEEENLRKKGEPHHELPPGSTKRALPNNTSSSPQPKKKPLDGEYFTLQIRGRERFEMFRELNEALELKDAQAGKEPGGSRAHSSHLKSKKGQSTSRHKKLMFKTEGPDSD
How it was run: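 NCI-H358 cells pre-induced 24 h with 10 ng/ml doxycycline for eGFP-delta133p53alpha, plated dox-free and exposed 24 h at 37C to titrated compounds. Fixed, Hoechst-stained; gated GFP peak intensity by laser scanning cytometry, normalized to DMSO (0%) and 57.5 uM 5-azacytidine (100%).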

[2] = target: Cellular tumor antigen p53 (Homo sapiens) (UniProt P04637); assay: Primary qHTS for small molecule compounds that upregulate eGFP-tagged delta133p53alpha (in C-terminal) cells. (AID 2060324);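 also: 0% = DMSO wells and 100% = 57.5 µM 5-azacytidine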
How it was run: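 Read-out: gated-cell GFP peak intensity (laser scanning cytometer), plate-normalized with DMSO as 0% activity, after 24 h compound exposure at 37C. Cells were C-terminal eGFP-tagged delta133p53alpha NCI-H358, doxycycline-induced (100 ng/ml, 24 h) before plating.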

[3] = target: Aldehyde dehydrogenase, mitochondrial (Homo sapiens) (UniProt P05091); assay: qHTS for Inhibitors of the Aldehyde Dehydrogenase Family (ALDH2) Validation screens (AID 2061302; active = well fitted inhibition curve with a large enough effect; title and protocol of this record describe different tests;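 also: plate controls were DMSO vehicle for no effect and maximal DPI positive control response for full effect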)
[4] = target: Retinaldehyde dehydrogenase 3 (Homo sapiens) (UniProt P47895); assay: qHTS for Inhibitors of the Aldehyde Dehydrogenase Family (ALDH1A3) Validation screen (AID 2061312); also: % is scaled to controls: 0 for no effect and ±100 for the full control effect; nearly all actives have a fitted effect of over 45% in size

NC(N)=N/N=C/c1c(Cl)cccc1Cl
inactive: activation [1] 35% | Potency [2] | Potency [3] | Potency [4]

COc1cc(C(O)CO)ccc1O (stereo unspecified)
inactive: activation [1] -14% | Potency [2] | Potency [3] | Potency [4]

CCCn1c(=O)c2[nH]c(C3CCCC3)nc2n(CCC)c1=O
inactive: activation [1] -35.5% | Potency [2] | Potency [3] | Potency [4]

CCC1C(=O)OCC1Cc1cncn1C (stereo unspecified)
inactive: activation [1] -0.565% and -54.1% and -41.4% | Potency [2] | Potency [3] | Potency [4]

Nc1nc(SCc2ccc([N+](=O)[O-])cc2)c2ncn([C@@H]3O[C@H](CO)[C@@H](O)[C@H]3O)c2n1
inactive: activation [1] -3.28% | Potency [2] | Potency [3] | Potency [4]

C[N+](C)(C)CCOC(N)=O
inactive: activation [1] -23.4% and -15.4% | Potency [2] | Potency [3] | Potency [4]

CN(C)CCC=C1c2ccccc2CCc2ccccc21
inactive: activation [1] -12.6% and -30.9% | Potency [2] | Potency [3] | Potency [4]

CC(=O)N[C@@H](Cc1c[nH]c2ccccc12)C(=O)OCc1cc(C(F)(F)F)cc(C(F)(F)F)c1
inactive: activation [1] -29.2% | Potency [2] | Potency [3] | Potency [4]

COc1ccccc1N1CCN(CCCNc2c(C)c(=O)n(C)c(=O)n2C)CC1
inactive: activation [1] -0.789% | Potency [2] | Potency [3] | Potency [4]

CC(=O)O[C@H]1CC2(C)[C@@H](C[C@@H](O)[C@H]3[C@@]4(C)CC[C@@H](O)[C@@H](C)[C@@H]4CC[C@@]32C)C1=C(CCC=C(C)C)C(=O)O (stereo partly specified)
inactive: activation [1] -11.4% | Potency [2] | Potency [3] | Potency [4]

NC[C@H]1O[C@@H](n2cnc3c(N)ncnc32)[C@H](O)[C@@H]1O
inactive: activation [1] 4.39% | Potency [2] | Potency [3] | Potency [4]

NC(N)=NC(=O)c1nc(Cl)c(N2CCCCCC2)nc1N
inactive: activation [1] -39.1% | Potency [2] | Potency [3] | Potency [4]

CC(C)(C)NCC(O)COc1cccc2[nH]c(=O)[nH]c12 (stereo unspecified)
inactive: activation [1] -2.8% | Potency [2] | Potency [3] | Potency [4]

CN=C(N)NCCC[C@H](N)C(=O)O
inactive: activation [1] -4.6% | Potency [2] | Potency [3] | Potency [4]

CSc1nc(N)c2ncn([C@@H]3O[C@H](COP(=O)(O)OP(=O)(O)O)C(O)[C@H]3O)c2n1 (stereo partly specified)
inactive: activation [1] -2.39% | Potency [2] | Potency [3] | Potency [4]

CC#CCOC(=O)c1c(C)nc2sc3c(c2c1N)CCC(O)C3 (stereo unspecified)
inactive: activation [1] -13.8% | Potency [2] | Potency [3] | Potency [4]

CCc1ccc2c(-c3cccc(Cl)c3)nc(=O)n(CC)c2n1
inactive: activation [1] -40.5% | Potency [2] | Potency [3] | Potency [4]

CC1(C)C(=O)N(CCN2CCC(C(=O)c3ccc(F)cc3)CC2)c2ccccc21
inactive: activation [1] -67.7% and -2.62% | Potency [2] | Potency [3] | Potency [4]

CCCCCCCCc1ccc(-c2ccc(C(=O)O)cc2)cc1
inactive: activation [1] -87.3% | Potency [2] | Potency [3] | Potency [4]

O=C(O)C1=CCNCC1
inactive: activation [1] -0.576% | Potency [2] | Potency [3] | Potency [4]

CSc1ccc(C(=O)c2[nH]c(=O)[nH]c2C)cc1
inactive: activation [1] -17.5% and -26.2% | Potency [2] | Potency [3] | Potency [4]

Cn1cc(C(=O)OCC2CCN(CCNS(C)(=O)=O)CC2)c2ccccc21
inactive: activation [1] -16.5% | Potency [2] | Potency [3] | Potency [4]

C[N+](C)(C)CCCCCCCCCC[N+](C)(C)C
inactive: activation [1] -20.9% and 13% | Potency [2] | Potency [3] | Potency [4]

NC(N)=NCc1cccc(I)c1
inactive: activation [1] -18.3% | Potency [2] | Potency [3] | Potency [4]

C/C(=C\c1ccc(C(=O)O)cc1)c1ccc2c(c1)C(C)(C)CCC2(C)C
inactive: activation [1] -14.6% | Potency [2] | Potency [3] | Potency [4]

CC(/C=C/c1cccc(Oc2ccc(F)cc2)c1)N(O)C(N)=O (stereo unspecified)
inactive: activation [1] -36% | Potency [2] | Potency [3] | Potency [4]

c1ccc(C2CN3CCSC3=N2)cc1 (stereo unspecified)
inactive: activation [1] 27% | Potency [2] | Potency [3] | Potency [4]

NC[C@@H]1O[C@H](c2ccccc2)Cc2c1ccc(O)c2O
inactive: activation [1] 5.43% | Potency [2] | Potency [3] | Potency [4]

NC(=O)c1cn(Cc2c(F)cccc2F)nn1
inactive: activation [1] -12.6% and -6.02% | Potency [2] | Potency [3] | Potency [4]

CCN(CC)CCCCCCCCOC(=O)c1cc(OC)c(OC)c(OC)c1
inactive: activation [1] -40.3% | Potency [2] | Potency [3] | Potency [4]

COc1ccc(-c2ccc(N)[n+](CCCC(=O)O)n2)cc1
inactive: activation [1] -20% | Potency [2] | Potency [3] | Potency [4]

COCCc1ccc(OCC(O)CNC(C)C)cc1 (stereo unspecified)
inactive: activation [1] 4.18% and 10.1% | Potency [2] | Potency [3] | Potency [4]

N[C@@H](Cc1cnc[nH]1)C(=O)O
inactive: activation [1] 30.1% | Potency [2] | Potency [3] | Potency [4]

FC(F)(F)c1ccccc1-n1ccnc1
inactive: activation [1] 8.47% and -16.2% | Potency [2] | Potency [3] | Potency [4]

Nc1ncnc2c1nc(Sc1ccc(Cl)cc1)n2[C@H]1OC2COP(=O)(O)O[C@@H]2C1O (stereo partly specified)
inactive: activation [1] 27.8% | Potency [2] | Potency [3] | Potency [4]

O=C(O)CN(CCN(CC(=O)O)CC(=O)O)CCN(CC(=O)O)CC(=O)O
inactive: activation [1] -33.2% | Potency [2] | Potency [3] | Potency [4]

CC[C@H]1OC(=O)[C@H](C)C(O[C@H]2C[C@@](C)(OC)[C@@H](O)[C@H](C)O2)[C@H](C)[C@@H](OC2O[C@H](C)C[C@H](N(C)C)[C@H]2O)[C@](C)(O)C[C@@H](C)CN(C)[C@H](C)[C@@H](O)[C@]1(C)O (stereo partly specified)
inactive: activation [1] -28.2% | Potency [2] | Potency [3] | Potency [4]

C[C@](N)(Cc1ccc(O)cc1)C(=O)O
inactive: activation [1] -4.18% and 8.39% | Potency [2] | Potency [3] | Potency [4]

NC(N)=NC(N)=Nc1ccccc1
inactive: activation [1] -1.81% | Potency [2] | Potency [3] | Potency [4]

NC(=O)C(=O)O
inactive: activation [1] -8.72% | Potency [2] | Potency [3] | Potency [4]

Cc1nc(N=Nc2ccc(C(=O)O)cc2)c(COP(=O)(O)O)c(C=O)c1O
inactive: activation [1] -2.63% | Potency [2] | Potency [3] | Potency [4]

O=c1[nH]c2cc(C(F)(F)F)ccc2n1-c1cc(C(F)(F)F)ccc1O
inactive: activation [1] -56.6% | Potency [2] | Potency [3] | Potency [4]

CCCCC[C@H](CC(=O)NO)C(=O)N[C@H](C(=O)N1CCC[C@H]1CO)C(C)C
inactive: activation [1] -6.85% | Potency [2] | Potency [3] | Potency [4]

CN1CC(=O)N/C1=N/C(=O)Nc1cccc(Cl)c1
inactive: activation [1] 5.86% | Potency [2] | Potency [3] | Potency [4]

CC(C)(C=O)Cc1cc(C(C)(C)C)c(O)c(C(C)(C)C)c1
inactive: activation [1] -15.2% | Potency [2] | Potency [3] | Potency [4]

N[C@@H](CCCC(=O)O)C(=O)O
inactive: activation [1] -8.81% | Potency [2] | Potency [3] | Potency [4]

C[N+](C)(C)CCCCCC[N+](C)(C)C
inactive: activation [1] -20.9% and 7.49% and -11.5% | Potency [2] | Potency [3] | Potency [4]

Nc1ccn([C@H]2CC[C@@H](CO)O2)c(=O)n1
inactive: activation [1] 32.8% and -1.67% and -29% | Potency [2] | Potency [3] | Potency [4]

CCOC(=O)C12CC1/C(=N/O)c1ccccc1O2 (stereo unspecified)
inactive: activation [1] -19.2% | Potency [2] | Potency [3] | Potency [4]

O=C(CCNNC(=O)c1ccncc1)NCc1ccccc1
inactive: activation [1] -11.9% and -31.2% | Potency [2] | Potency [3] | Potency [4]

CC(CN(C)C)CN1c2ccccc2CCc2ccccc21 (stereo unspecified)
inactive: activation [1] -10% and -21.6% | Potency [2] | Potency [3] | Potency [4]

Cc1ccccc1C(OCCN(C)C)c1ccccc1 (stereo unspecified)
inactive: activation [1] 0.562% and -27.9% | Potency [2] | Potency [3] | Potency [4]

C[C@H](Cc1ccccc1)Nc1ncnc2c1ncn2[C@@H]1O[C@H](CO)[C@@H](O)[C@H]1O
inactive: activation [1] -29.5% | Potency [2] | Potency [3] | Potency [4]

CN1C2CCCC1CC(NC(=O)c1nn(C)c3ccccc13)C2 (stereo unspecified)
inactive: activation [1] -4.74% | Potency [2] | Potency [3] | Potency [4]

OC[C@H]1NC[C@@H](O)[C@@H]1O
inactive: activation [1] 4.88% | Potency [2] | Potency [3] | Potency [4]

Brc1cc2c(cc1[C@H]1Nc3ccccc3[C@H]3C=CC[C@H]31)OCO2
inactive: activation [1] -5.37% | Potency [2] | Potency [3] | Potency [4]

CCCCCCCCCCCCCCCC(=O)OC(CC(=O)O)C[N+](C)(C)C (stereo unspecified)
inactive: activation [1] -11.1% | Potency [2] | Potency [3] | Potency [4]

NC1(C(=O)O)CCCCC1
inactive: activation [1] 13.9% | Potency [2] | Potency [3] | Potency [4]

COc1ccc(CCn2nnnc2C2(c3ccc(C)cc3)CC2)cc1
inactive: activation [1] -20.3% | Potency [2] | Potency [3] | Potency [4]

CC1C(=O)N(C)C(=O)c2nc[nH]c21 (stereo unspecified)
inactive: activation [1] -19.1% | Potency [2] | Potency [3] | Potency [4]

COc1cc(CNC(=O)CCCCCCC(C)C)ccc1O
inactive: activation [1] 0.736% | Potency [2] | Potency [3] | Potency [4]

CCN(CC)CCOC(=O)c1ccc(N)cc1
inactive: activation [1] -14.2% and -16.3% | Potency [2] | Potency [3] | Potency [4]

O=C(O)c1cc(=O)cc(C(=O)O)[nH]1
inactive: activation [1] -16.3% | Potency [2] | Potency [3] | Potency [4]

CC1=NS(=O)(=O)c2cc(Cl)ccc2N1
inactive: activation [1] 19.8% and -34.3% | Potency [2] | Potency [3] | Potency [4]
